Source: PubChem BioAssay
A selection: hits, their analogues and other compounds. The true share with any hit is near 19%.
TDP1 cell noCPT: qHTS for Inhibitors of human tyrosyl-DNA phosphodiesterase 1 (TDP1): qHTS in cells in absence of CPT; DT40 Tdp1-/- hTDP1 cells, no CPT, ATP luminescence, 48 h; Potency, µM (top dose mostly 46.2 µM), without a hit: top-dose activity change, negative = growth inhibition, usual class: inhibitors; 420,000 compounds, 15% hits; AID 686978, 2013; note: nearly all actives have a fitted effect of over 55% in size
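Compound effects on proliferation are scored in DT40 Tdp1-/-;hTDP1 cells in the absence of CPT. ATP levels (CellTiter-Glo luminescence) are recorded after a ≥48 hr, 37 °C incubation.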
KB-V1 MDR tox: qHTS assay for MDR1-selective chemotherapeutics: Primary screen using the drug-selected MDR subline cells KB-V1 | KB-V1 MDR cells viability, CellTiter-Glo, 72 h | Potency, µM (top dose mostly 46.1 µM), usual class: cytotoxic | 400,000 compounds, 3.4% hits; note: nearly all actives have a fitted effect of over 60% in size
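Cells of the MDR subline KB-V1 are plated, dosed with compound at multiple concentrations, and incubated 72 h at 37 degrees C; CellTiter-Glo is then added and luminescence read after 10 min.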
HT1080 IDH1KD tx: qHTS for induction of synthetic lethality in tumor cells producing 2HG: qHTS for the HT-1080-IDH1KD cell line | HT-1080 IDH1 knockdown viability, ATP luminescence, 48 h | Potency, µM (titrated, usually from 46.1 µM), inactives show at the top dose activity, negative = toxicity, most hits filed as cytotoxic | 360,000 compounds, 2% hits;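 note: 0% = DMSO wells and -100% = cell-free medium wells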
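After a 2 h attachment period, IDH1KD HT-1080 cells took pin-transferred compound for 48 h at 37 °C; ATP-based luminescence after 10 min room-temperature reagent incubation reported viability.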
DT40 TDP1 CPT: qHTS for Inhibitors of human tyrosyl-DNA phosphodiesterase 1 (TDP1): qHTS in cells in presence of CPT. chicken DT40 Tdp1-/-;hTDP1 cells + 20 nM CPT, ATP luminescence, 48 h. Potency, µM (highest dose often 46.2 µM), inactives show at the top dose activity change, negative = growth inhibition, hits mostly inhibitors. 420,000 compounds, 12% hits; note: nearly all actives have a fitted effect of over 55% in size
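Cell growth measured by CellTiter-Glo luminescence after a minimum 48 h, 37 C compound exposure with 20 nM CPT in Tdp1-knockout DT40 cells stably expressing hTDP1, seeded 400/well; qHTS titration format.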
KB-3-1 cytotox: qHTS assay for MDR1-selective chemotherapeutics: Primary screen using the parental adenocarcinoma cell KB-3-1; KB-3-1 viability, CellTiter-Glo ATP luminescence, 72 h; Potency, µM (highest dose often 46.1 µM), hits mostly cytotoxic; 400,000 compounds, 1.4% hits; note: nearly all actives have a fitted effect of over 60% in size
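Here the drug-naive KB-3-1 line serves as comparator for MDR sub-line selectivity; cells received compound titrations, 72 h at 37 °C, then CellTiter-Glo readout.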
HT1080NT lethal: qHTS for induction of synthetic lethality in tumor cells producing 2HG: qHTS for the HT-1080-NT fibrosarcoma cell line | HT-1080-NT fibrosarcoma viability, CellTiter-Glo ATP luminescence, 48 h | Potency, µM (top dose mostly 46.1 µM), for the others: at the highest dose activity, negative = less viability, actives largely listed as cytotoxic | 360,000 compounds, 1.6% hits | AID 686970, 2013;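 note: NT is the 2HG producing partner of a matched IDH1 knockdown line; 0% = DMSO-treated cells and -100% = media-only wells without cells; nearly all actives have a fitted effect of over 55% in size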
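Fibrosarcoma NT cells, 750 per well in 5% FBS RPMI, were exposed to compound for 48 hours. Viability: CellTiter-Glo luminescence.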
Active calls of the source: *; i = inactive; ? = inconclusive; . = not tested or not shown. Calls come from the whole dose curve; as a rule, active = well fitted curve in the direction sought with a large enough effect; inconclusive = small, poorly fitted or top-dose-only effect, or another doubt; inactive = no such curve, though single readings can be large; an effect the other way counts as inactive or inconclusive. Unless noted, % is set by controls: 0 for no effect and ±100 for the full control effect; potency is the fitted concentration of half-maximal effect.

SMILES	TDP1 cell noCPT	KB-V1 MDR tox	HT1080 IDH1KD tx	DT40 TDP1 CPT	KB-3-1 cytotox	HT1080NT lethal
COc1cc(/C=C/C(=O)Nc2cc(S(=O)(=O)N3CCOCC3)ccc2N2CCCC2)cc(OC)c1OC	?	i	1%	?	i	0%
O=C(C1CCN(S(=O)(=O)c2cccc3nsnc23)CC1)N1CCn2c1nc1ccccc12	16µM*	i	-6%	?	i	0%
C(=Nc1cnc2ccccc2c1)c1ccncc1	-10%	i	.	-3%	?	.
CCOC(=O)c1c(C)[nH]c(C(=O)NCCc2ccc(OC)c(OC)c2)c1C	15µM*	?	-15%	?	i	-24%
CC(C)(C)c1ccc(S(=O)(=O)N2CCN(c3nc(-c4cccs4)nc4ccccc34)CC2)cc1	?	.	-2%	-12%	.	18%
CSc1ccc(NC(=O)Nc2cccn(Cc3ccccc3)c2=O)cc1	?	3.7µM*	?	0%	8.2µM*	?
O=C(Nc1ccc(N2CCOCC2)cc1)C1CCN(C(=O)OCc2ccccc2)CC1	-21%	i	-7%	2%	i	-19%
O=C(/C=C/c1ccco1)Nc1ccc2c(c1)OCO2	?	?	21µM*	?	?	13µM*
O=C1C=Cc2cccc3ccc(O)c1c23	15µM*	?	?	23µM*	?	?
COc1cc(NC(=O)C2=C(N3CCOCC3)/C(=C\c3ccc(Cl)cc3Cl)CC2)cc(OC)c1OC	16µM*	?	-3%	13µM*	i	-2%
CCn1c(SCC(N)=O)nc2c(c1=O)C1(CCCC1)Cc1ccccc1-2	-11%	i	0%	-17%	i	4%
COc1cc(OC)c2c(-c3cccc(-c4ccc(N(C)C)cc4)c3)cc(=O)oc2c1	1.2µM*	?	1.3µM*	1.8µM*	2.6µM*	?
CC1=C(C(=O)N(C(C)C)C(C)C)CC(CC(=O)NCCc2ccccn2)C(=O)N1CCCN1CCCC1=O (stereo not drawn)	4%	?	12%	0%	i	14%
Cc1cc(C(=O)Nc2ccc(N3CCCC3)c(Cl)c2)ccc1[N+](=O)[O-]	18µM*	i	0%	?	i	-19%
Cc1cc(C)n(-c2nc3ccccc3nc2Nc2cccc(C)c2C)n1	-16%	i	.	-13%	i	.
COc1ccccc1CNS(=O)(=O)c1ccc2c(c1)CC(C)N2C(=O)C1CC1 (stereo not drawn)	?	?	-26%	?	i	?
CCOC(=O)c1sc2ccc(S(=O)(=O)N3CCCCC3)cc2c1N	?	?	?	14µM*	23µM*	?
Cc1ccc(OCc2nc3c4c(ncn3n2)-c2ccccc2CC42CCCC2)cc1	?	?	8%	-17%	i	7%
CCOC(=O)C1CCN(C(=O)C(C)N(c2ccc(Oc3ccccc3)cc2)S(C)(=O)=O)CC1 (stereo not drawn)	9.2µM*	i	-15%	12µM*	i	-19%
COc1cc(N=c2c([N+](=O)[O-])nn(-c3ccc4c(c3)OCCO4)n2O)cc(OC)c1	1.6µM*	6.5µM*	?	1.5µM*	?	-19%
CCc1ccc2c(F)cccc2n1	-7%	i	5%	-6%	i	25%
CSc1ccc(CCNS(=O)(=O)c2csc(C(N)=O)c2)cc1	-22%	i	-5%	?	i	-5%
Cc1ccc(NC(=O)c2cnn3c(C(F)F)cc(-c4ccccc4)nc23)c(C)c1	18µM*	i	.	-2%	i	.
CCn1c(=O)c2cc(C(=O)N3CCN(C)CC3)sc2c2ccccc21	?	i	-6%	5%	i	-27%
Cc1cc(C)n(C(=O)CNC(=O)CCc2ccccc2)n1	-2%	i	2%	-1%	i	11%
SMILES	TDP1 cell noCPT	KB-V1 MDR tox	HT1080 IDH1KD tx	DT40 TDP1 CPT	KB-3-1 cytotox	HT1080NT lethal
CC(C)CN(C(=O)Cn1nnc(-c2ccc(Cl)cc2)n1)C1CCS(=O)(=O)C1 (stereo not drawn)	-12%	i	-6%	0%	i	1%
CC(C)C(Cl)=NOC(=O)Nc1ccc(F)cc1	2.3µM*	i	16µM*	1.5µM*	i	-8%
COc1ccc(OC(F)(F)F)cc1CC1(C)C(=O)Nc2ccc(-c3ccsc3)cc21 (stereo not drawn)	?	i	?	?	i	?
N/C(=N\OC(=O)c1cccc(Cn2cc(C(F)(F)F)ccc2=O)c1)c1ccc(Cl)cc1	21µM*	?	?	?	i	?
Cc1ccc2oc(C(=O)Nc3cc(C)on3)c(C)c2c1	5.8µM*	i	10%	-7%	i	-1%
O=C(Nc1ccc(F)cc1)C(Sc1nnc2ccccn12)c1ccccc1 (stereo not drawn)	?	5.8µM*	1%	-20%	i	8%
O=C(c1cc2c(F)cccc2s1)N1CCCC1	-2%	i	8%	6%	i	14%
Cc1cccc(Oc2nc(-c3ccccn3)nc3ccccc23)c1	1µM*	?	16µM*	1.2µM*	i	?
CCc1ccc(OCC(=O)NNC(=S)NC(=O)C2CCCCC2)c(Br)c1	?	i	-11%	?	?	0%
COc1ccc(N2CCN(C(=O)c3cccc(-n4c(C)nc5cccnc54)c3)CC2)cc1	23µM*	i	.	16µM*	i	.
COC1c2ccccc2C(=O)N1Cc1ccc(F)cc1 (stereo not drawn)	?	i	-1%	-7%	i	-14%
CN(Cc1ccccc1)S(=O)(=O)c1ccc(Cl)c(C(=O)N2CCC(C(N)=O)CC2)c1	10µM*	i	2%	23µM*	i	-1%
